Data reported in PubChem BioAssay (NCATS).
Values joined by “and” are separate entries in the source; they are usually repeats but may differ in a detail not shown here. Equal values may be shown once. Results filed as inconclusive are left out. Active and inactive are the calls of the source. Unless noted, the call rests on the fitted dose curve; in most records, active means well fitted curve in the direction sought with a large enough effect; inconclusive means small, poorly fitted or top-dose-only effect, or another doubt; inactive means no such curve, though single readings can be large; an effect the other way counts as inactive or inconclusive.

How the values were obtained:
[1] = Cell Viability - N2a (AID 540); conditions: N2a mouse neuroblastoma cell viability; at 92.2 µM (top of the series);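 further: cells exposed to compound for 40 h at 37 °C; plate controls were DMSO alone for no effect and tamoxifen control for full effect; nearly all actives have a fitted effect of over 45% in size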
Procedure, shortened: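 N2a mouse neuroblastoma, 1500 cells/well, 5 hr settle; compound 40 hr, 37 °C; CellTiter-Glo 20 min RT; luminescence; Hill-fit AC50.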

[2] = Cellular Toxicity (caspase-3) HepG2 (AID 654);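 further: cells exposed to compound for 16 hours before reading; 0% = DMSO alone and 100% = caspase signal from 100 µM tamoxifen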
Procedure, shortened: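 Luminescent Caspase-Glo 3/7 readout after 16 hr compound exposure of human hepatocellular carcinoma HepG2 cells at 37 °C; qHTS concentration-response, normalized DMSO = 0%, 100 uM tamoxifen = 100%; AC50 by standard Hill equation.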

[3] = Cellular Toxicity (caspase-3) Hek293 (AID 664);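 further: cells exposed to compound for 16 h at 37 °C before readout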
Procedure, shortened: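 Luminescent Caspase-Glo 3/7 readout (aminoluciferin release) in HEK293 cells after 16 h compound treatment, 37 °C. Normalization: DMSO = basal, 100 uM tamoxifen = 100% stimulation. Concentration-response fitted with standard Hill equation for AC50.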

[4] = MultiTox-Fluor Cytotoxicity Assay - LYMP1-002 - Live Cells (AID 955); further: on the % scale 0 is the no-effect control and ±100 the full control effect
Procedure, shortened: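 LYMP1-002 lymphoblastoid cells; 2500 cells/well; 16 hr compound exposure, 37 C; MultiTox-Fluor reagent 60 min RT; live-cell fluorescence Ex/Em=405/510; qHTS concentration-response, Hill-equation AC50; tetraoctylammonium bromide positive control.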

[5] = MultiTox-Fluor Cytotoxicity Assay - LYMP1-002 - Dead Cells (AID 960);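 further: 0% = DMSO and 100% = tetraoctylammonium bromide; nearly all actives have a fitted effect of over 60% in size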
Procedure, shortened: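 Readout: fluorescence at 485/520 from cell-impermeant bis-AAF-R110 cleaved by proteases leaking from damaged cells. LYMP1-002 lymphoblastoid line, 16 hr compound treatment at 37 C, concentration-response in qHTS format; Hill-equation AC50 values.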

[6] = MultiTox-Fluor Cytotoxicity Assay - LYMP1-003 - Live Cells (AID 962);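 further: 0% = DMSO only and full loss = 92 µM tetraoctylammonium bromide; cytotoxic hits lower the live-cell protease signal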
Procedure, shortened: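 Readout: live-cell fluorescence (Ex/Em=405/510) from GF-AFC cleavage after 60 min MultiTox-Fluor reagent at room temperature. Lymphoblastoid LYMP1-003 cells, 16 hr compound treatment, 37 C. Concentration-response fitted to standard Hill equation for AC50.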

[7] = Cell Viability - LYMP1-003 - Assay at 24 hr (AID 963);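 further: plate controls were DMSO only for no effect and tetraoctylammonium bromide positive control for full effect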
Procedure, shortened: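 CellTiter-Glo luminescence (intracellular ATP) read after 24 hr, 37 C compound exposure of 2500 LYMP1-003 human lymphoblastoid cells/well in complete medium; qHTS concentration series; AC50 via standard Hill equation.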

[8] = Cell Viability - LYMP2-003 (AID 965);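 further: cells exposed to compounds for 24 h before reading; 0% = DMSO only and full effect = 92 µM tetraoctylammonium bromide; nearly all actives have a fitted effect of over 50% in size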
Procedure, shortened: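 CellTiter-Glo luminescence quantified ATP loss after 24 h compound treatment of LYMP2-003 lymphoblastoid cells at 37 C. Titration series were fitted with the standard Hill equation to give AC50.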

[9] = Cell Viability - LYMP2-005 (AID 967);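 further: plate controls were DMSO only for no effect and 92 µM tetraoctylammonium bromide control for full effect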
Procedure, shortened: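 LYMP2-005 human lymphoblastoid cells (2500/well) were treated with compounds for 24 h at 37 C. Intracellular ATP was then measured by CellTiter-Glo luminescence after 30 min at room temperature. AC50 values came from Hill-equation fits of qHTS concentration-response data.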

[10] = Cell Viability - LYMP2-011 (AID 969);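 further: 0% = DMSO only and full inhibition = 92 µM tetraoctylammonium bromide; nearly all actives have a fitted effect of over 60% in size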
Procedure, shortened: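 Luminescent ATP read-out (CellTiter-Glo, 30 min RT) after 24 hr compound exposure at 37 C in human lymphoblastoid cells, 2500 cells/well. Decreasing ATP indicates cytotoxicity; AC50 from standard Hill fit.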

[11] = Cell Viability - LYMP2-013 (AID 970);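 further: 0% = DMSO only and full inhibition = tetraoctylammonium bromide control; nearly all actives have a fitted effect of over 55% in size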
Procedure, shortened: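 CellTiter-Glo luminescence (cellular ATP) read after 30 min at RT. Cells: human lymphoblastoid line, 2500/well, 24 hr compound exposure at 37 C. Tetraoctylammonium bromide positive control; AC50 via standard Hill fit of qHTS titrations.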

[12] = Cell Viability - LYMP2-015 (AID 971);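 further: 0% = DMSO only and full effect = 92 µM tetraoctylammonium bromide; nearly all actives have a fitted effect of over 55% in size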
Procedure, shortened: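 qHTS cytotoxicity: 2500 cells/well, 5 hr 37 C, compound 24 hr 37 C, CellTiter-Glo 30 min RT, luminescence. Loss of ATP = toxicity; AC50 via standard Hill fit.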

[13] = Cell Viability - LYMP2-025 (AID 976);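 further: plate controls were DMSO only for no effect and tetraoctylammonium bromide control for full effect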
Procedure, shortened: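 CellTiter-Glo luminescence (cellular ATP) after 24 h compound exposure at 37 C; LYMP2-025 human lymphoblastoid cells, 2500/well, complete medium. Tetraoctylammonium bromide positive control. AC50 by Hill equation fit of qHTS concentration-response.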

[14] = Cell Viability - LYMP2-006 (AID 978); further: on the % scale 0 is the no-effect control and ±100 the full control effect; nearly all actives have a fitted effect of over 60% in size
Procedure, shortened: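 Potency values are Hill-fit AC50s for decreases in intracellular ATP (CellTiter-Glo luminescence). LYMP2-006 lymphoblastoid cells, 2500 per well, were exposed to compound in complete culture medium for 24 hr at 37 C.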

[15] = Cell Viability - LYMP2-008 (AID 980); further: on the % scale 0 is the no-effect control and ±100 the full control effect; nearly all actives have a fitted effect of over 60% in size
Procedure, shortened: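 Luminescent ATP read-out (CellTiter-Glo, 30 min RT) after 24 hr compound exposure at 37 C of human lymphoblastoid cells in complete medium. Decrease in ATP taken as cytotoxicity; AC50 derived by standard Hill fit of qHTS concentration-response data.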

[16] = Cell Viability - LYMP1-002 - Assay at 24 hr (AID 993); further: on the % scale 0 is the no-effect control and ±100 the full control effect
Procedure, shortened: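 CellTiter-Glo luminescence (intracellular ATP) after 24 h compound exposure, 37 C, in LYMP1-002 human lymphoblastoid cells; decreased ATP taken as cytotoxicity. AC50 from standard Hill fit of concentration-response curves.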

[17] = Cell Viability - LYMP1-002 - Assay at 40 hr (AID 994)
Procedure, shortened: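 qHTS cytotoxicity; 2500 cells/well, 5 hr 37 C settle, compound 40 hr 37 C. CellTiter-Glo, 30 min RT, luminescence (ATP). Concentration-response, Hill fit → AC50. Pos. ctrl tetraoctylammonium bromide.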

[18] = biological target: Peroxisome proliferator-activated receptor delta (Homo sapiens) (UniProt Q03181); experiment: qHTS assay for small molecule agonists of peroxisome proliferator-activated receptor delta signaling (AID 588534; calls by dose curve;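 further: 0% = DMSO basal wells and 100% = positive control agonist at 10 µM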)
Procedure, shortened: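 Titration series tested in agonist mode on beta-lactamase reporter cells; 18 hrs at 37 C after a 5 hr pre-incubation. Readout: CCF4 fluorescence, 2 hrs RT. Hill equation gives EC50 and maximal response.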

[19] = biological target: Peroxisome proliferator-activated receptor alpha (Homo sapiens) (UniProt Q07869); experiment: qHTS assay for small molecule agonists of the peroxisome proliferator-activated receptor alpha (PPARalpha) signaling pathway (AID 651778); conditions: PathHunter PPARalpha complementation, chemiluminescence, 6 h; active compounds read high; further: % of control where 0% means no effect
Procedure, shortened: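 Chemiluminescence from complemented enzyme reported PPARalpha activation in cells after 6 hr of compound treatment at 37 C. The detection reagent was incubated for 60 min at room temperature, and compounds were scored as agonists.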

[20] = qHTS assay for small molecule agonists of the antioxidant response element (ARE) signaling pathway measured by Nrf2-dependant transcriptional activity (AID 720636; active means well fitted curve in the direction sought with a large enough effect in the repeat runs; an effect the other way counts as inactive or inconclusive; further: % of control where 0% means no effect)
Procedure, shortened: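 ARE-luc HepG2 cells carrying an Nrf2-responsive luciferase reporter were plated in medium with 1% dialyzed FBS, left 6 hr at 37 C to attach, then exposed to compound for 16 hr. Luciferase luminescence was read after ONE-Glo addition.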

Sequence of Peroxisome proliferator-activated receptor alpha (Homo sapiens) (Q07869 whole entry, looked up): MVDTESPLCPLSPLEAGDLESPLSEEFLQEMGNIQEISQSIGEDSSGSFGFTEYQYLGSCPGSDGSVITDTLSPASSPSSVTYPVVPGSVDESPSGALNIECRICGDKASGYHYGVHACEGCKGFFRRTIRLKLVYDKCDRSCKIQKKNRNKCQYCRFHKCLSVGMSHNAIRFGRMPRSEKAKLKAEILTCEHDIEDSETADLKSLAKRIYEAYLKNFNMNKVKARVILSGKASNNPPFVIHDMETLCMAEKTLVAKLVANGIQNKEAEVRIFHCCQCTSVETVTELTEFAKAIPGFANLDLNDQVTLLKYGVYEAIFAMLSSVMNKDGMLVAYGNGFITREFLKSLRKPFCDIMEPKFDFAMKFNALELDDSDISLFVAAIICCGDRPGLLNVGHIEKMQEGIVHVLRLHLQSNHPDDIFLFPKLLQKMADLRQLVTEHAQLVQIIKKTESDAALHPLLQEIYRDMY
Sequence of Peroxisome proliferator-activated receptor delta (Homo sapiens) (Q03181 whole entry, looked up): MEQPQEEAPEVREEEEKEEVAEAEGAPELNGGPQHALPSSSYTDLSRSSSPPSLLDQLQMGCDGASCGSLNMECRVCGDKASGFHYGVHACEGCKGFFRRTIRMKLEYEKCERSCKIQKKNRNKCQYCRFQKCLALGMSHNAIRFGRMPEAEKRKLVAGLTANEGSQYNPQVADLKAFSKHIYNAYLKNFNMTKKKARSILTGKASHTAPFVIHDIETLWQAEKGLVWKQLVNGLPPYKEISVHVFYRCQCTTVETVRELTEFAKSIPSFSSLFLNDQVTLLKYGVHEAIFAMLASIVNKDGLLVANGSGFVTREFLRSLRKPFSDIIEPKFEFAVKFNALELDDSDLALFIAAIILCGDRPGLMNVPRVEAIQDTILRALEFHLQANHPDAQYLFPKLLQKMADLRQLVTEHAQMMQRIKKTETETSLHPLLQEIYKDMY

CCOc1ccc(N)cc1
inactive: activity change, negative = cytotoxicity [1] -4.95% | outcome [2] | outcome [3] | outcome [4] | Potency [5] | Potency [6] | Potency [7] | Potency [8] | Potency [9] | Potency [10] | Potency [11] | Potency [12] | Potency [13] | Potency [14] | Potency [15] | Potency [16] | Potency [17] | outcome [18] | max response [19] 3.04% | outcome [20]

C=C(C)C(=O)OCC1CO1 (stereo not drawn)
inactive: activity change, negative = cytotoxicity [1] -4.08% | outcome [2] | outcome [3] | outcome [4] | Potency [5] | Potency [6] | Potency [7] | Potency [8] | Potency [9] | Potency [10] | Potency [11] | Potency [12] | Potency [13] | Potency [14] | Potency [15] | Potency [16] | Potency [17] | outcome [18] | max response [19] -4.83% | outcome [20]

ClC(Cl)(Cl)c1ccccc1
inactive: activity change, negative = cytotoxicity [1] 2.93% and 2.42% | outcome [2] | outcome [3] | outcome [4] | Potency [5] | Potency [6] | Potency [7] | Potency [8] | Potency [9] | Potency [10] | Potency [11] | Potency [12] | Potency [13] | Potency [14] | Potency [15] | Potency [16] | Potency [17] | outcome [18] | max response [19] -2.9% and -5.05% | outcome [20]

ClC(Cl)=C(Cl)Cl
inactive: activity change, negative = cytotoxicity [1] -8.38% and -0.61% | outcome [2] | outcome [3] | outcome [4] | Potency [5] | Potency [6] | Potency [7] | Potency [8] | Potency [9] | Potency [10] | Potency [11] | Potency [12] | Potency [13] | Potency [14] | Potency [15] | Potency [16] | Potency [17] | max response [19] -0.144% and -2.45% | outcome [20]

C=C(C)C#N
inactive: activity change, negative = cytotoxicity [1] 1.28% | outcome [2] | outcome [3] | outcome [4] | Potency [5] | Potency [6] | Potency [7] | Potency [8] | Potency [9] | Potency [10] | Potency [11] | Potency [12] | Potency [13] | Potency [14] | Potency [15] | Potency [16] | Potency [17] | outcome [18] | max response [19] -3.42% and 0.836% | outcome [20]

CC(=O)[O-].CC(=O)[O-].O.O.O.[Pb+2]
inactive: activity change, negative = cytotoxicity [1] 13.3% and 9.03% | outcome [2] | outcome [3] | outcome [4] | Potency [5] | Potency [6] | Potency [7] | Potency [8] | Potency [9] | Potency [10] | Potency [11] | Potency [12] | Potency [13] | Potency [14] | Potency [15] | Potency [16] | Potency [17] | max response [19] -4.64% and -4.52% | outcome [20]
